# Test results: PubChem BioAssay AID504727 (Broad Institute, 2011)
# A number with no mark means an inactive call. Activity calls are given as the source filed them.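 How the source made its calls: active means fitted half-maximal concentration AC50 at or below ten times the highest valid tested dose, with signal falling as DNA is displaced (actives reach about 34 µM in these data); inconclusive means flat fit at moderate signal loss, or poor fit quality; inactive means the rest, including signal rising instead of falling.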
# Assay: DNA intercalators displacing acridine orange, dose response, artefact control for KSHV LANA DNA-binding inhibitor project, biochemical, fluorescence polarization, cherry-picked samples, set 2 (AID 504727);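 on activity change, negative = DNA displacement: 0% = median of neutral control wells and -100% = mitoxantrone positive control wells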
# Settings: AC50: Acridine orange-DNA displacement; series mostly up to 35 µM; activity change, negative = DNA displacement: at the top concentration
SMILES,"activity change, negative = DNA displacement [%]",AC50
NNc1nc2sc3c(c2c(=O)n1C1CCCCC1)CCN(Cc1ccccc1)C3,3.94,–
CC(=O)Nc1ccc(S(=O)(=O)Nc2nc3ccccc3nc2Nc2ccc(C(=O)O)c(O)c2)cc1,-0.292,–
FC(F)(F)c1nnc(-c2ccccc2)nc1N1CCCC1,2.74,–
C=C1c2cccc(O)c2C(O)=C2C(=O)[C@]3(O)C(O)=C(C(N)=O)C(=O)[C@@H](N(C)C)[C@@H]3[C@@H](O)[C@H]12,5.07,–
COc1cccc(NC(=O)N(CCN(C)C)C(C)c2cccnc2)c1 (stereo not drawn),5.51,–
CCOc1ccc(S(=O)(=O)N(C)c2ccc(OCC(=O)NC3=NCCS3)cc2)cc1,-1.93,–
Cc1cccnc1NC1(C(F)(F)F)N=C2SCCN2C1=O (stereo not drawn),4.57,–
CCN(CC)CCN1C(=O)c2cccc3cc(N)cc(c23)C1=O,–,17 µM (active)
CC(C)(C)n1nnnc1C(c1cccnc1)N(Cc1ccccc1)Cc1ccco1 (stereo not drawn),–,0.202 µM (active)
Nc1ccc2nc3c(=O)n(C4CCCCC4)c(=O)[nH]c3nc2c1,–,3.19 µM (active)
COc1cccc(NC(=O)CN(C)C(=O)c2cc3ccccc3cc2OC)c1,4.45,–
Nc1nc(C(F)(F)F)cc(=O)[nH]1,1.02,–
CC(C)=C[C@@H]1C[C@H](C)[C@H]2CC[C@H](C)c3c(O[C@@H]4O[C@@H](C)[C@@H](O)[C@@H](O)[C@@H]4O)c(O)c(C)c1c32,4.1,–
COc1ccc(NC(=O)CO/N=C2/CCCc3nonc32)c(OC)c1,-0.363,–
COc1ccc(C2C(C(=O)c3cccs3)=C(O)C(=O)N2c2nnc(C)s2)cc1OC (stereo not drawn),–,21.6 µM (active)
CCCCN(C(=O)CSc1nnc(-c2ccc(Cl)cc2)o1)c1c(N)n(CC(C)C)c(=O)[nH]c1=O,6.07,–
O=C(Nc1ccc2c(c1)OCO2)N1CCCc2ccccc21,5.61,–
CC1CCCN(C(=O)C(=O)c2cn(CC(=O)N3CCCCCC3)c3ccccc23)C1 (stereo not drawn),2.69,–
O=c1[nH]c2c(s1)C=Nc1ccccc1N2,–,6.39 µM (active)

SMILES,"activity change, negative = DNA displacement [%]",AC50
O=C(NCCCO)c1ccc2nc(-c3ccco3)c(-c3ccco3)nc2c1,-3.41,–
CCOc1ccccc1N1CCN(C(=O)c2ccc3nc(N)sc3c2)CC1,5.07,–
NC(=S)NN=Cc1ccc(-c2ccc(S(=O)(=O)Nc3ncccn3)cc2)o1,-0.734,–
CC(C)CC(=O)Nc1nnc(CSCc2ccc(F)cc2)s1,5.86,–
COc1ccccc1CNC(=O)C(=O)NCC1CCCN1S(=O)(=O)c1cccs1 (stereo not drawn),1.74,–
O=C1CCCC(O)=C1N=Nc1ccc(C(=O)O)cc1,3.7,–
O=C(COc1cccc(F)c1)Nc1nc(-c2cccnc2)cs1,-0.97,–
CN(C)CCNc1ccc2ncn3c4ccc(O)cc4c(=O)c1c23,–,8.68 µM (active)
CC1=[N+](C)N(c2ccccc2)C(=O)C1N=C/C=C/c1ccccc1 (stereo not drawn),2.35,–
O=C(NC1(O)C(=O)c2ccccc2C1=O)c1c(Cl)cccc1Cl,0.062,–
CCC(Sc1ncccc1C(=O)O)C(=O)N1CCCC1 (stereo not drawn),6.54,–
NS(=O)(=O)c1ccc(N=Nc2c[nH]c(=O)c(O)c2)cc1,–,15.8 µM (active)
COc1ccc(NC(=O)CN(C)CC(=O)Nc2ccc(N3CCOCC3)cc2)c([N+](=O)[O-])c1,-1.51,–
CC1Cc2ccccc2N1C(=O)CCS(=O)(=O)c1cccs1 (stereo not drawn),6.68,–
COc1ccc2[nH]c3c(C)c4cc[n+](C)cc4c(C)c3c2c1,–,2.53 µM (active)
CCOC(=O)c1ccc[n+](CC(=O)c2ccc(OC)cc2)c1,-0.822,–
Cc1ccc(S(=O)(=O)Nc2ccc(Br)cc2C(NCC(=O)O)c2ccccc2)cc1 (stereo not drawn),-0.652,–
Oc1ccc(-c2nc3ccccn3c2NCc2ccco2)cc1,2.5,–
Nc1nc(-c2ccc(C(=O)O)cc2)cs1,2.05,–
